Assay outcomes from PubChem.
TbPYK inhibitor – blocks Trypanosoma brucei pyruvate kinase. Q57TT1. Potency, µM (series often up to 76.8 µM), usual class: inhibitors. TbPYK enzyme, Kinase-Glo Plus ATP luminescence, 45 min. 0.12% of 410,000 active. AID 624173; also: nearly all actives have a fitted effect of over 50% in size
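Activity of T. brucei pyruvate kinase was followed by Kinase-Glo Plus luminescence after the enzyme reacted 45 min at room temperature with 130 uM ADP (final) and substrate. Test compounds were added before ADP at multiple concentrations.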
Shiga toxin inh – Shiga toxin inhibition; inhibition, % at 38.7 µM; Vero cells, Shiga toxin protein synthesis inhibition reporter; 9.2% of 290,000 active; in the data active = inhibition mostly above about 28%, no sharp cut-off; inactive = mostly below about 43%
LmPK inhibitor – blocks Leishmania mexicana pyruvate kinase activity. 0.37% of 290,000 active. Potency, µM (doses to about 57.5 µM), most hits filed as inhibitors. AID 1721. Q27686. purified LmPK, Kinase-Glo ATP luminescence, 1 h
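ATP generated from ADP (0.1 mM) and PEP (0.5 mM) by 0.1 nM LmPK over 1 h at room temperature (pH 7.2 imidazole buffer) was detected by coupled luciferase luminescence. Values were normalized to uninhibited and no-enzyme wells.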
Sm TGR block – blocks Schistosoma mansoni thioredoxin glutathione reductase | 3% of 360,000 active | purified TGR, DTNB reduction, TNB absorbance 405 nm | Potency, µM (highest dose often 114 µM), most hits filed as inhibitors | Q962Y6; also: nearly all actives have a fitted effect of over 60% in size
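Kinetic colorimetric format: TGR-catalysed, NADPH-driven DTNB reduction monitored via TNB absorbance. Enzyme dispensed at 20 nM; compound exposure 15 min at room temperature before reaction start.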
FBPA Giardia inh – blocks Giardia fructose-bisphosphate aldolase activity; Potency, µM (series often up to 59.6 µM), most hits filed as inhibitors; A8B2U2; purified Giardia FBPA; AID 2451; 0.71% of 290,000 active; also: nearly all actives have a fitted effect of over 55% in size
Target sequence (A8B2U2 whole entry, looked up): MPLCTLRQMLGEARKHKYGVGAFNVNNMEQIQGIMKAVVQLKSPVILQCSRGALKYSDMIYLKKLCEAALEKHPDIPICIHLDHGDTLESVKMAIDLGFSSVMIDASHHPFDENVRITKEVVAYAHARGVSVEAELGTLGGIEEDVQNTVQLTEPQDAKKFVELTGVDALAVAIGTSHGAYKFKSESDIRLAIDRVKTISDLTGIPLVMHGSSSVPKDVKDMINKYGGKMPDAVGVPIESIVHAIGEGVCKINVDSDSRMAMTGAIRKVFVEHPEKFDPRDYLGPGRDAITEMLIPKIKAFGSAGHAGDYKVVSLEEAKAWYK
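Giardia FBPA (40 nM reagent) was preincubated 10 min at RT with compound (up to 57.5 uM final), then substrate plus GAPDH/TPI/NAD/arsenate coupling system with diaphorase/resazurin was added; resorufin fluorescence (525/598 nm) was read after 20 min.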
Cycloheximide cs – counter-screen hit for Shiga toxin inhibitors, cycloheximide. cell reporter, cycloheximide protein synthesis inhibition counterscreen. max response, %. 12% of 300,000 active. AID 2314; in the data active = max response mostly above about 13%, no sharp cut-off; inactive = mostly below about 14%; also: read at 38.3 µM for the half of the compounds with a filed dose
Hits are given with their value; n = inactive; u = inconclusive; x = no result given; [ ] = remark or other dose. Many of the other results were omitted from the sample, so hits are more common in it than they were. Unless noted, calls follow the shape of the dose curve; as a rule, active = well fitted curve in the direction sought with a large enough effect; inconclusive = small, poorly fitted or top-dose-only effect, or another doubt; inactive = no such curve, though single readings can be large; an effect the other way counts as inactive or inconclusive.

SMILES	TbPYK inhibitor	Shiga toxin inh	LmPK inhibitor	Sm TGR block	FBPA Giardia inh	Cycloheximide cs
COc1ccc2oc(-c3ccc(C)c(NC(=O)c4ccc(N5CCCCC5)c([N+](=O)[O-])c4)c3)nc2c1	n	x	x	n	x	x
CCc1ccc(Nc2n[n+](-c3ccccc3)c(-c3cc(OC)c(OC)cc3Br)s2)cc1	n	n	n	n	n	n
Cc1ccc(-c2cc(C(=O)N/N=C/c3ccc([N+](=O)[O-])o3)c3ccccc3n2)o1	n	80	n	40µM	x	32
O=C(Nc1nc(-c2cc(Cl)sc2Cl)cs1)c1ccccc1	n	167	n	n	n	49
O=C(N/N=C/c1ccc(-c2cccc(C(F)(F)F)c2)o1)c1cccc(F)c1	n	40	n	n	n	32
Cc1ccc(S(=O)(=O)/N=C(\Sc2ccccc2)c2ccccc2)cc1	n	n	n	7.94µM	n	n
FC(F)(F)Oc1ccccc1C(c1nnnn1-c1ccc2c(c1)OCCO2)N1CCN(C/C=C/c2ccccc2)CC1 (configuration not stated)	n	x	x	x	x	x
Cc1cccc(COc2ccc(/C=N/NC(=O)c3nnn(-c4nonc4N)c3CN3CCCCC3)cc2)c1	n	n	n	n	u	n
C=CC1=C2C=C(C3CC3)N(Cc3ccc4c(c3)OCO4)C=C2C(=O)C(C)(OC(=O)c2ccco2)C1=O (configuration not stated)	x	x	n[11.5 µM]	x	n[12.9 µM]	x
Cc1c(CCC(=O)N[C@@H](CC(C)C)C(=O)O)c(=O)oc2cc3oc4c(c3cc12)CCCC4	n	n	n	u	n	n
CCOC(=O)c1nc2c(ccc3ccccc32)cc1C	n	41.5	n	n	n	17.4
CCc1ccccc1NC(=O)CSC1=C(C#N)C(c2ccc(O)c(OC)c2)C2=C(CCCC2=O)N1 (configuration not stated)	n	n	n	40µM	n	n
Cc1ccnc(NC(=O)CCc2c[nH]c3ccccc23)c1	n	90.7	n	n	x	39.8
CC(CNC(=O)c1cc(Cl)ccc1[N+](=O)[O-])NC(=O)c1cc(Cl)ccc1[N+](=O)[O-] (configuration not stated)	n	n	n	n	n	n
COC(=O)C1CC(O)C(O)C(O)C1 (configuration not stated)	n	x	x	x	x	x
Cc1ccc(Cl)cc1N1CCN(CCCNc2ncnc3onc(-c4ccc(F)cc4)c23)CC1	n	x	x	n	x	x
COc1ccccc1NC(=O)Cn1nnc(-c2ccccc2NC(=O)c2cc3ccccc3oc2=O)n1	n	80	n	n	n	39
Cc1cc(=O)oc2cc(OCC(=O)c3ccccc3)ccc12	n	n	n	n	n	17
O=C(COc1ccc(/C=C\[N+](=O)[O-])cc1)N1CCOCC1	n	n	n	22µM	n	n
COc1cccc(C(=O)/C=C/Nc2cccc(O)c2)c1	u	n	14.1µM	n	n	n
O=C(NCc1ccccn1)Nc1cc(Cl)cc(Cl)c1	n	n	n	n	n	n
CN(C)Cc1ccccc1-c1cc(N(C)C)ncn1	x	x	x	x	n	x
Cc1cc2c(s1)c1cnn(Cc3cccc(Cl)c3)c(=O)c1n2C	x	n	x	x	x	n
Cc1ccc2[nH]c3c(c2c1)CC/C(=C/c1ccccc1)C3=O	n	n	n	n	n	23.3
COc1cccc(-c2nccc(-n3ccnc3)n2)c1	x	x	x	x	n	x
SMILES	TbPYK inhibitor	Shiga toxin inh	LmPK inhibitor	Sm TGR block	FBPA Giardia inh	Cycloheximide cs
CCOC(=O)c1cccc(NC(=O)c2cc3ccccc3o2)c1	n	57	n	n	n	49
Cc1ccsc1/C=C(\C#N)C(=O)NCc1ccco1	n	n	n	n	n	n
CCN(CC)c1ccc(N=Nc2ccc(S(=O)(=O)N(C)C)cc2)c(S(=O)(=O)NCC[n+]2ccccc2)c1	n	x	x	x	x	x
O=C(CCS(=O)(=O)c1ccc2c(c1)NC(=O)CS2)NCCc1ccccc1	n	n	n	32µM	n	n
CCN1CCc2nc(N)oc2CC1	n	x	x	5.6µM	n	x
CCOC(=O)C1=CCN(S(=O)(=O)c2ccc(C)cc2)C1c1ccc(Cl)c(Cl)c1 (configuration not stated)	n	x	x	x	x	x
O=C(NC(=S)Nc1ccc2[nH]c(=O)[nH]c2c1)c1ccccc1[N+](=O)[O-]	n	48	n	n	x	46
CN(C)c1ccc(-c2nc(NC3CCNCC3)c3ccccc3n2)cc1	x	x	x	x	n	x
CC(=O)[C@]1(O)Cc2c(O)c3c(c(O)c2[C@@H](O[C@H]2C[C@H](N)[C@H](O)[C@H](C)O2)C1)C(=O)c1c(O)cccc1C3=O	n	n	x	x	u	n
Cc1nn(CCCC(=O)NCc2cccc(Cl)c2)c(=O)c2c1sc1ccccc12	n	x	x	n	x	x
COc1cccc(N/C=C/C(=O)c2ccc(Cl)cc2)c1	n	92.2	u	n	n	62.6
Cc1ccc(N(C(=O)c2cc3ccccc3oc2=O)C2C=CS(=O)(=O)C2)cc1 (configuration not stated)	n	n	n	n	n	n
CCCc1nnc(NC(=O)c2nc(S(=O)(=O)Cc3cccc(C)c3)ncc2Cl)s1	n	68	n	35µM	x	52
COc1cccc(CN=C2Nc3ccccc3CS2)c1	n	77.1	n	n	n	54.1
Cc1cc(C)c2nc(N(CCN(C)C)C(=O)c3ccc(S(=O)(=O)N(C)CC4CCCO4)cc3)sc2c1 (configuration not stated)	n	n	n	n	u	22
CCc1ccc(-c2cn3nc(C)c(C)nc3n2)cc1	n	n	n	n	n	n
Cc1cccc(C)c1NC(=S)NCc1ccncc1	n	n	n	28.2µM	n	n
CCC(=O)Nc1ccc(C(=O)CSc2nc3ccc(C)cc3[nH]2)cc1	n	n	n	n	n	19.0
Cc1cccc(C[C@H](C(=O)O)N2C(=O)c3ccc(C(=O)O)cc3C2=O)c1	x	n	x	n	n	n
CC(=O)N(CC(O)CN(C(C)=O)c1c(I)c(C(=O)NC[C@@H](O)CO)c(I)c(C(=O)NC[C@@H](O)CO)c1I)c1c(I)c(C(=O)NC[C@@H](O)CO)c(I)c(C(=O)NC[C@@H](O)CO)c1I	n	x	x	x	n	x
COc1cc(OC)c(NS(=O)(=O)c2c(C(=O)N3CCC(C)CC3)c(C)n(C)c2C)cc1Cl	n	x	x	n	x	x
CC(C)CC(=O)NC(=S)Nc1cccc(NC(=O)c2ccccc2Cl)c1	n	n	n	u	n	n
CC(C)c1ccc(NC(=O)CN2CCN(c3ccccn3)CC2)cc1	n	n	n	n	n	n
CC(CNc1nc2ccccc2c2nc(-c3ccccc3)nn12)c1ccccc1 (configuration not stated)	n	x	x	n	x	x
Cc1ccc2nc(NCc3ccco3)c(C=NCc3ccco3)c(=O)n2c1	n	n	n	n	n	12
SMILES	TbPYK inhibitor	Shiga toxin inh	LmPK inhibitor	Sm TGR block	FBPA Giardia inh	Cycloheximide cs
O=C(O)/C=C/c1cccc(NS(=O)(=O)c2ccccc2)c1	n	n	n	n	n	n
COc1ccc(/C=C/C(=O)NCCc2ccc(S(N)(=O)=O)cc2)cc1	n	n	n	n	n	n
Cc1cc(C)cc(N2C(=O)CC(Cn3nc(C)cc3C)C2=O)c1 (configuration not stated)	n	n	n	n	n	n
Cc1ccc(CCNC(=O)c2sc3ncccc3c2-n2c(C)ccc2C)cc1	n	x	x	n	x	x
O=C(O)Cc1cccc(=O)c(O)c1C(=O)O	n	x	x	x	x	x
Cc1ccc(NCc2ccccc2O)cc1C	n	102	n	n	n	33
COc1cccc(C(=O)NC(=S)Nc2ccc(N3CCCC3)cc2)c1	n	n	n	u	n	n
Cc1ccc(NC(=O)C2OCCc3ccccc32)cc1Cl (configuration not stated)	n	58	n	n	n	18
Cn1cc(Cl)c(C(=O)Nc2cccc(Cl)c2Cl)n1	n	n	n	n	n	41.6
